In the supplement of paper PMC11732987, “Enantioselective OTUD7B fragment discovery through chemoproteomics screening and high-throughput optimisation” (Communications Chemistry, 2025):

How the values were obtained:
Assay in all cases: log2 ratio of Biotin-Ahx-Ub-VS probe labelling (fragment/DMSO); higher = less target engagement (more negative = stronger competition), active = hit call of the paper (q ≤ 0.05, log2 ratio ≤ -1)
Conditions in all cases: compound concentration: 200 uM; treatment time: 3 h
USP42 = target: T1, USP42 (UniProt Q9H9J4)
T1 sequence (whole entry): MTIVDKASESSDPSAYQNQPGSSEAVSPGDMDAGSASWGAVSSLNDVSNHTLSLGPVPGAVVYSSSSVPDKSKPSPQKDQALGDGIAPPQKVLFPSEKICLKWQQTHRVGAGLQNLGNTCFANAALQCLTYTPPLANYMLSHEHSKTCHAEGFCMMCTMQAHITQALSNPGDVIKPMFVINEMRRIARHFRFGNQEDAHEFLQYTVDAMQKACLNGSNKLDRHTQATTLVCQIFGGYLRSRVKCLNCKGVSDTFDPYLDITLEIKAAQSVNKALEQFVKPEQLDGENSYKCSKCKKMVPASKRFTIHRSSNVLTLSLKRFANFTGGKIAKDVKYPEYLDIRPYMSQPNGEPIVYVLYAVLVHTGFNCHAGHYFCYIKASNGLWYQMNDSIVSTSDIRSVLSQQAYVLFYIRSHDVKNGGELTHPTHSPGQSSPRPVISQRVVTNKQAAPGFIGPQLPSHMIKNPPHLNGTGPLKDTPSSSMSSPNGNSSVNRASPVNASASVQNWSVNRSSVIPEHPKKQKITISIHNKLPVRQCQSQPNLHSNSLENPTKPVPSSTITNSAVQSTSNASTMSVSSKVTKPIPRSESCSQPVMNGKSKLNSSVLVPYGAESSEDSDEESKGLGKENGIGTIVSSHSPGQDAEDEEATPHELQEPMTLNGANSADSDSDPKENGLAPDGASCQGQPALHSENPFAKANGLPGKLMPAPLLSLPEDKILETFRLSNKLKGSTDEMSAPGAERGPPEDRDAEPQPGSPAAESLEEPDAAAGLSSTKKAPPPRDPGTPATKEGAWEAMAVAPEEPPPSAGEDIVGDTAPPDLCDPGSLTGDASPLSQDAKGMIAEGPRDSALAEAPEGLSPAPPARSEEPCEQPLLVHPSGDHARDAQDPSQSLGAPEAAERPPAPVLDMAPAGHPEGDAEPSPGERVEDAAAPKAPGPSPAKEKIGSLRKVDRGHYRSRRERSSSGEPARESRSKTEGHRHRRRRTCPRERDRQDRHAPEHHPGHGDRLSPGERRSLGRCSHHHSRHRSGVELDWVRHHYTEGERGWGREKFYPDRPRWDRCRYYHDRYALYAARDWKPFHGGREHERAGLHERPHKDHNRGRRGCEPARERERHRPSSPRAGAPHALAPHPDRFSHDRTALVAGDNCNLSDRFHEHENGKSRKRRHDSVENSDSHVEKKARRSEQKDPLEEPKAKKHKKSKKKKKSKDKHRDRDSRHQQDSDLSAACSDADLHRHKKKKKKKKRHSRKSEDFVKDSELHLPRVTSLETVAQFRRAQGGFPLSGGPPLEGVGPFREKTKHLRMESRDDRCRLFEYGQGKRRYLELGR
Outline: (§1)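 Fragment (200 µM) or vehicle was incubated for 3 h with triplicate HEK293T lysate samples of 495 µg, which were then treated with Biotin-Ahx-Ub-VS at 0.5 µM final for 1 h. Labelled DUBs were enriched on NeutrAvidin, digested with LysC and trypsin, and analysed by diaPASEF LC-MS/MS. Values are average log2 fragment/vehicle ratios from an unpaired t-test on global-median-normalised Spectronaut label-free quantities, using proteins with ≥2 unique peptides.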

USP46 = USP46 (UniProt P62068)
Chain of USP46 (P62068 whole entry): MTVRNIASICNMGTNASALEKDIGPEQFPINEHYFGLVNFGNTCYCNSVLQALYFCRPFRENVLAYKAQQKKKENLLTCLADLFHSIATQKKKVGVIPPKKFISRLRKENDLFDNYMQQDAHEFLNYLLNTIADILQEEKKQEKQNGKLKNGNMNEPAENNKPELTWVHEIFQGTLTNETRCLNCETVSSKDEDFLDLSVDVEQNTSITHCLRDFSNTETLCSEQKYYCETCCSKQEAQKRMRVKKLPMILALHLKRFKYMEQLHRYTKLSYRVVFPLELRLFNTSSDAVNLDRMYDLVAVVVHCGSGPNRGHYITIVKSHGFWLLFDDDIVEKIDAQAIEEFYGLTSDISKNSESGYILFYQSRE
Outline: as §1

USP47 = target: T2, USP47 (UniProt Q96K76)
T2 sequence (whole entry): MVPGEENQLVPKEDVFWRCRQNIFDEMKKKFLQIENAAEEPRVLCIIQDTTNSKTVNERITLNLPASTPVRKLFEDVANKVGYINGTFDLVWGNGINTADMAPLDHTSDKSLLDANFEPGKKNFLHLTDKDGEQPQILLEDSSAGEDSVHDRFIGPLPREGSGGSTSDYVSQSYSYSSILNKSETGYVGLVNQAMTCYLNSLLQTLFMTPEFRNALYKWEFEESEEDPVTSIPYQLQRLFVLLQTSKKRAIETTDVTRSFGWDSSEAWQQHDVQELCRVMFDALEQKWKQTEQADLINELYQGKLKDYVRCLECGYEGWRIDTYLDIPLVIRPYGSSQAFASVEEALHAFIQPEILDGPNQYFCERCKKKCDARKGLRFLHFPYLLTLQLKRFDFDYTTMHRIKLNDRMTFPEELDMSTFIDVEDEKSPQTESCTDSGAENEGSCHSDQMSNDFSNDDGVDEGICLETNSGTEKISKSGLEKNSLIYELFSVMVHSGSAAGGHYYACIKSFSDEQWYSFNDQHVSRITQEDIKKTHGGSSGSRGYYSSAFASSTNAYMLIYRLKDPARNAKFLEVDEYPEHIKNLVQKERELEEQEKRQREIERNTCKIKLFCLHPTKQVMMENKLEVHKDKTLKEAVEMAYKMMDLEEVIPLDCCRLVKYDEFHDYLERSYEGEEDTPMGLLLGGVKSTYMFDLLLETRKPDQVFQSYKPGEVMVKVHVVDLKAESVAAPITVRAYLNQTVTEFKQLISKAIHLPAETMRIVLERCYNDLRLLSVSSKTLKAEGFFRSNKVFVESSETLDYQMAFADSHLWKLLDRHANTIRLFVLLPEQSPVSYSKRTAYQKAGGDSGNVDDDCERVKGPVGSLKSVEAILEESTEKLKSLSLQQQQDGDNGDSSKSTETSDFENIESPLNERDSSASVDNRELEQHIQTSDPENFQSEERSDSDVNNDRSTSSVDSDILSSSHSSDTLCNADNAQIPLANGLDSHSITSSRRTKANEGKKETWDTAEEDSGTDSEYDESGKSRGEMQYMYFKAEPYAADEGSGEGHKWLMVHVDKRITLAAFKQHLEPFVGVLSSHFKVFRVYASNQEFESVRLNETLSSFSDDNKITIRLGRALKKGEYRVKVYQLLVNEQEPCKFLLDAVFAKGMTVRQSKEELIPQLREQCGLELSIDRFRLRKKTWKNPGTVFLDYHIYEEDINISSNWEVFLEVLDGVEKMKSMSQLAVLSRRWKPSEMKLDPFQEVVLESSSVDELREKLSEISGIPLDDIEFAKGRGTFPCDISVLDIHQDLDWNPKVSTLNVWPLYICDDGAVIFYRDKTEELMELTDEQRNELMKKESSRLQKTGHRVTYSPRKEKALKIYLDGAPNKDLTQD
Outline: as §1

USP48 = target: T3, USP48 (UniProt Q86UV5)
T3 sequence (whole entry): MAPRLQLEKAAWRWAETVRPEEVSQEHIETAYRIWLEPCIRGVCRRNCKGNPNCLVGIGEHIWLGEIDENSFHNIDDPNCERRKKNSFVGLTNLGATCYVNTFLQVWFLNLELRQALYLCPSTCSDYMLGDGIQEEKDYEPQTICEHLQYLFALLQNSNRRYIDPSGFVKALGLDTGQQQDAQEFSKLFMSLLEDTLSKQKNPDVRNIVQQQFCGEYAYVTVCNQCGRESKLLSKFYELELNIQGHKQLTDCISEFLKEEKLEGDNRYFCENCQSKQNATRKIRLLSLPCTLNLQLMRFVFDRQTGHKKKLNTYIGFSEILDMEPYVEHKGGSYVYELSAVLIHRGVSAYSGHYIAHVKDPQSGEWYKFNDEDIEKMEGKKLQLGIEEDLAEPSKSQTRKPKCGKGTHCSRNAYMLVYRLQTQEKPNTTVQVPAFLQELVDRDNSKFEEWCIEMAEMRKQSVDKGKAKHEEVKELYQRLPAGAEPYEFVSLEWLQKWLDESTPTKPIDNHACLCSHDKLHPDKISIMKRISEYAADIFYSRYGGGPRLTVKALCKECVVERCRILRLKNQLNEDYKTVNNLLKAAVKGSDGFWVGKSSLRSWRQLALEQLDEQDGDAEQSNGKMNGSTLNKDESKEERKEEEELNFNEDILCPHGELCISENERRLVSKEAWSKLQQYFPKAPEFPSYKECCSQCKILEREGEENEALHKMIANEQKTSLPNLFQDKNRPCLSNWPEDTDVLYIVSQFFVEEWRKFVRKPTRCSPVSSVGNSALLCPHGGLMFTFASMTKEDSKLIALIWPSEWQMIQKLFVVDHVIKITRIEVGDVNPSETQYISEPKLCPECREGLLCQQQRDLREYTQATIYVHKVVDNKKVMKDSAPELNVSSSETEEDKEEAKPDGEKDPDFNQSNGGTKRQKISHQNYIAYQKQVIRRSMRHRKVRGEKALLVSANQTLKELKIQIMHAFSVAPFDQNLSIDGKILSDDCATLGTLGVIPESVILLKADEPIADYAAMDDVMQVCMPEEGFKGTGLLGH
Outline: as §1

USP5 = target: T4, USP5 (UniProt P45974)
T4 sequence (whole entry): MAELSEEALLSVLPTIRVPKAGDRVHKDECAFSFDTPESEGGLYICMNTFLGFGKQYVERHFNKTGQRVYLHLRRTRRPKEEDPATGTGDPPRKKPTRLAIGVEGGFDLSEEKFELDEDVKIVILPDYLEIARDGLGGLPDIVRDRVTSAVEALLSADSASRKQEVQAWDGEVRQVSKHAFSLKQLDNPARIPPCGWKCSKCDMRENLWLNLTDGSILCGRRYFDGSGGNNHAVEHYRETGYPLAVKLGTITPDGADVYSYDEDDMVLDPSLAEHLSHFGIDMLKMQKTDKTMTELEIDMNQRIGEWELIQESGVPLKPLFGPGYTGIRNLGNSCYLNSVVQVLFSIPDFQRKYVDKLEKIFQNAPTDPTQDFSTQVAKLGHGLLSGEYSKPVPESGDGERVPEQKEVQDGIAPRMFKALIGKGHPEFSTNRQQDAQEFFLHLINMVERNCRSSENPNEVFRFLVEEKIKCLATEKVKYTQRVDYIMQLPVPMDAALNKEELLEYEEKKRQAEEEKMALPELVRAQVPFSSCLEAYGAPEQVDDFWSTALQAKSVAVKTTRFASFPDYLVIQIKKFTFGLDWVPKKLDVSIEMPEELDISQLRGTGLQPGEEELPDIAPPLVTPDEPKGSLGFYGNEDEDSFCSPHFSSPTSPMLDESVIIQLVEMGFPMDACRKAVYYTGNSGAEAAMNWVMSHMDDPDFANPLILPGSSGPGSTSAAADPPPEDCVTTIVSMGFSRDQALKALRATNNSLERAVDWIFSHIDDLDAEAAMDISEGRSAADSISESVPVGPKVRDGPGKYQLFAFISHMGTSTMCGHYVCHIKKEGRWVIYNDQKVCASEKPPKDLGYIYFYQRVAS
Outline: as §1

USP54 = USP54 (UniProt Q70EL1)
Chain of USP54 (Q70EL1 whole entry): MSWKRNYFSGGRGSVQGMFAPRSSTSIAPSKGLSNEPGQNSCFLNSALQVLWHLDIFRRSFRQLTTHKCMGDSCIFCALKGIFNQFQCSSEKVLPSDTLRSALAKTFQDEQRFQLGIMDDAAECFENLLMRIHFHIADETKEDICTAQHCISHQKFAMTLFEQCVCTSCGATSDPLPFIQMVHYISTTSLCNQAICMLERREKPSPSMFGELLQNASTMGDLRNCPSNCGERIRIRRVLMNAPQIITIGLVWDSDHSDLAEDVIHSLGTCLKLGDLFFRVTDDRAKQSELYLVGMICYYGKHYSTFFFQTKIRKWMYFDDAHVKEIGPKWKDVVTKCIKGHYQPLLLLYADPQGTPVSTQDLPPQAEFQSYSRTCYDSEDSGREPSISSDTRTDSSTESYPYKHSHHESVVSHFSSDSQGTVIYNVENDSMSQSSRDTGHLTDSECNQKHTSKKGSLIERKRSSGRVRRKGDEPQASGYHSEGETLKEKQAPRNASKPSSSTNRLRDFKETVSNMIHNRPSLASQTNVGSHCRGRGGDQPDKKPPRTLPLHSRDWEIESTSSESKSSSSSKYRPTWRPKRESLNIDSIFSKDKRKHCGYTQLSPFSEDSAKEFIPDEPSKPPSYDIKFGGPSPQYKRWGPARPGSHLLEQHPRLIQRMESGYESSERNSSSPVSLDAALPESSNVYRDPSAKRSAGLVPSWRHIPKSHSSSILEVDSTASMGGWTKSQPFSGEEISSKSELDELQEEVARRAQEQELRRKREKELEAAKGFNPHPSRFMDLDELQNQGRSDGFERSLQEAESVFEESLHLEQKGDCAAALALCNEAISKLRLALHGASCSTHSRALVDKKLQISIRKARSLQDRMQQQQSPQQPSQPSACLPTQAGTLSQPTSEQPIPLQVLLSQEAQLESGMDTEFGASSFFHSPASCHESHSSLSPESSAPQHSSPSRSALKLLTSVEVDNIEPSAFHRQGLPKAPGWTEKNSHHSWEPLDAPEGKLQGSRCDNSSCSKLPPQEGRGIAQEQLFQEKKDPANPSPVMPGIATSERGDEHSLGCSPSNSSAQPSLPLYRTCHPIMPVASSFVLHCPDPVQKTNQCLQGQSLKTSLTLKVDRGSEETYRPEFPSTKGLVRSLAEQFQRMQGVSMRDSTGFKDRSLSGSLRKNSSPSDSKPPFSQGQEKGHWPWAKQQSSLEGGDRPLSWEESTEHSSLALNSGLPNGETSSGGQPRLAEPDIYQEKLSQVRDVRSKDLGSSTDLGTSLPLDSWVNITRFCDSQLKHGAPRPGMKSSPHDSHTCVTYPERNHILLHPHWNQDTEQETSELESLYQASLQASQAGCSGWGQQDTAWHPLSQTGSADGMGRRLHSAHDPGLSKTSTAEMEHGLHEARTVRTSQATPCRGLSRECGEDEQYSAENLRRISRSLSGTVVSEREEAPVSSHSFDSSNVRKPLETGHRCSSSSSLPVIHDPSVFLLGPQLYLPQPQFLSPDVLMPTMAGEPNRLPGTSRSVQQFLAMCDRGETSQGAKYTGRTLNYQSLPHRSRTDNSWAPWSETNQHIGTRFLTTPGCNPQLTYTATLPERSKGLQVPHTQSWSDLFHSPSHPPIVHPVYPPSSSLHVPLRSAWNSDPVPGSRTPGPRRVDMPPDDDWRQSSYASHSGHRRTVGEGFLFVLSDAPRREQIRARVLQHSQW
Outline: as §1

USP7 = USP7 (UniProt Q93009)
Outline: as §1

USP8 = target: T5, USP8 (UniProt P40818)
T5 sequence (whole entry): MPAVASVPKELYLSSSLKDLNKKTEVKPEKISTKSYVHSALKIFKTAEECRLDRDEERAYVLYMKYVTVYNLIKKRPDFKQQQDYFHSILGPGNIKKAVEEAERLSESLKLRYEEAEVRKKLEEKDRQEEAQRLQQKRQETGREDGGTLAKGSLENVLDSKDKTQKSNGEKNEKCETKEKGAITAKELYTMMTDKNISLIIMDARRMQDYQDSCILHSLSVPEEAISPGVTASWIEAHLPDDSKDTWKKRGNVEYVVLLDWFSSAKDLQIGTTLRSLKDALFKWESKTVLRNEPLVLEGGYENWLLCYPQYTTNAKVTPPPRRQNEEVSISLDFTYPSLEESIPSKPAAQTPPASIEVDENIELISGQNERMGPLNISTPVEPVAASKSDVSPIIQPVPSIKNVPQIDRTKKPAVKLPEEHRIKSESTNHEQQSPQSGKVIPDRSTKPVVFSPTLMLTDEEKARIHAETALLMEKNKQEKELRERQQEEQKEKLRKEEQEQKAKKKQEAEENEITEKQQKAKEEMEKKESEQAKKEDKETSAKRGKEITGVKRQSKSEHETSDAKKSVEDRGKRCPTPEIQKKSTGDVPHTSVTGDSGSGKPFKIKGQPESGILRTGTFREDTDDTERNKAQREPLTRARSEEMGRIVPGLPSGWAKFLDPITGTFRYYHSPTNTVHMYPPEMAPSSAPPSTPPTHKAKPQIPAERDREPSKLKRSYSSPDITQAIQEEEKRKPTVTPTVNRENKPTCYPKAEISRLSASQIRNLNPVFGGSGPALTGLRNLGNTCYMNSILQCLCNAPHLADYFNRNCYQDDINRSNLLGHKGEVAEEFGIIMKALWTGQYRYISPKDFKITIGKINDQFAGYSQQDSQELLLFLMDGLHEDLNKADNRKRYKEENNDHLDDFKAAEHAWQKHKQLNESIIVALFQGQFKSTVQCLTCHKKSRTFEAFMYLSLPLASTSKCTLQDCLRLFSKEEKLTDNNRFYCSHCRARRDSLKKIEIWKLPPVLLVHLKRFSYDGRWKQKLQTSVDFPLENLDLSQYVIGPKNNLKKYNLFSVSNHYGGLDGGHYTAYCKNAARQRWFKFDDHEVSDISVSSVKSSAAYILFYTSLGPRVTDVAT
Outline: as §1

USP9X = USP9X (UniProt Q93008)
Chain of USP9X (Q93008 whole entry): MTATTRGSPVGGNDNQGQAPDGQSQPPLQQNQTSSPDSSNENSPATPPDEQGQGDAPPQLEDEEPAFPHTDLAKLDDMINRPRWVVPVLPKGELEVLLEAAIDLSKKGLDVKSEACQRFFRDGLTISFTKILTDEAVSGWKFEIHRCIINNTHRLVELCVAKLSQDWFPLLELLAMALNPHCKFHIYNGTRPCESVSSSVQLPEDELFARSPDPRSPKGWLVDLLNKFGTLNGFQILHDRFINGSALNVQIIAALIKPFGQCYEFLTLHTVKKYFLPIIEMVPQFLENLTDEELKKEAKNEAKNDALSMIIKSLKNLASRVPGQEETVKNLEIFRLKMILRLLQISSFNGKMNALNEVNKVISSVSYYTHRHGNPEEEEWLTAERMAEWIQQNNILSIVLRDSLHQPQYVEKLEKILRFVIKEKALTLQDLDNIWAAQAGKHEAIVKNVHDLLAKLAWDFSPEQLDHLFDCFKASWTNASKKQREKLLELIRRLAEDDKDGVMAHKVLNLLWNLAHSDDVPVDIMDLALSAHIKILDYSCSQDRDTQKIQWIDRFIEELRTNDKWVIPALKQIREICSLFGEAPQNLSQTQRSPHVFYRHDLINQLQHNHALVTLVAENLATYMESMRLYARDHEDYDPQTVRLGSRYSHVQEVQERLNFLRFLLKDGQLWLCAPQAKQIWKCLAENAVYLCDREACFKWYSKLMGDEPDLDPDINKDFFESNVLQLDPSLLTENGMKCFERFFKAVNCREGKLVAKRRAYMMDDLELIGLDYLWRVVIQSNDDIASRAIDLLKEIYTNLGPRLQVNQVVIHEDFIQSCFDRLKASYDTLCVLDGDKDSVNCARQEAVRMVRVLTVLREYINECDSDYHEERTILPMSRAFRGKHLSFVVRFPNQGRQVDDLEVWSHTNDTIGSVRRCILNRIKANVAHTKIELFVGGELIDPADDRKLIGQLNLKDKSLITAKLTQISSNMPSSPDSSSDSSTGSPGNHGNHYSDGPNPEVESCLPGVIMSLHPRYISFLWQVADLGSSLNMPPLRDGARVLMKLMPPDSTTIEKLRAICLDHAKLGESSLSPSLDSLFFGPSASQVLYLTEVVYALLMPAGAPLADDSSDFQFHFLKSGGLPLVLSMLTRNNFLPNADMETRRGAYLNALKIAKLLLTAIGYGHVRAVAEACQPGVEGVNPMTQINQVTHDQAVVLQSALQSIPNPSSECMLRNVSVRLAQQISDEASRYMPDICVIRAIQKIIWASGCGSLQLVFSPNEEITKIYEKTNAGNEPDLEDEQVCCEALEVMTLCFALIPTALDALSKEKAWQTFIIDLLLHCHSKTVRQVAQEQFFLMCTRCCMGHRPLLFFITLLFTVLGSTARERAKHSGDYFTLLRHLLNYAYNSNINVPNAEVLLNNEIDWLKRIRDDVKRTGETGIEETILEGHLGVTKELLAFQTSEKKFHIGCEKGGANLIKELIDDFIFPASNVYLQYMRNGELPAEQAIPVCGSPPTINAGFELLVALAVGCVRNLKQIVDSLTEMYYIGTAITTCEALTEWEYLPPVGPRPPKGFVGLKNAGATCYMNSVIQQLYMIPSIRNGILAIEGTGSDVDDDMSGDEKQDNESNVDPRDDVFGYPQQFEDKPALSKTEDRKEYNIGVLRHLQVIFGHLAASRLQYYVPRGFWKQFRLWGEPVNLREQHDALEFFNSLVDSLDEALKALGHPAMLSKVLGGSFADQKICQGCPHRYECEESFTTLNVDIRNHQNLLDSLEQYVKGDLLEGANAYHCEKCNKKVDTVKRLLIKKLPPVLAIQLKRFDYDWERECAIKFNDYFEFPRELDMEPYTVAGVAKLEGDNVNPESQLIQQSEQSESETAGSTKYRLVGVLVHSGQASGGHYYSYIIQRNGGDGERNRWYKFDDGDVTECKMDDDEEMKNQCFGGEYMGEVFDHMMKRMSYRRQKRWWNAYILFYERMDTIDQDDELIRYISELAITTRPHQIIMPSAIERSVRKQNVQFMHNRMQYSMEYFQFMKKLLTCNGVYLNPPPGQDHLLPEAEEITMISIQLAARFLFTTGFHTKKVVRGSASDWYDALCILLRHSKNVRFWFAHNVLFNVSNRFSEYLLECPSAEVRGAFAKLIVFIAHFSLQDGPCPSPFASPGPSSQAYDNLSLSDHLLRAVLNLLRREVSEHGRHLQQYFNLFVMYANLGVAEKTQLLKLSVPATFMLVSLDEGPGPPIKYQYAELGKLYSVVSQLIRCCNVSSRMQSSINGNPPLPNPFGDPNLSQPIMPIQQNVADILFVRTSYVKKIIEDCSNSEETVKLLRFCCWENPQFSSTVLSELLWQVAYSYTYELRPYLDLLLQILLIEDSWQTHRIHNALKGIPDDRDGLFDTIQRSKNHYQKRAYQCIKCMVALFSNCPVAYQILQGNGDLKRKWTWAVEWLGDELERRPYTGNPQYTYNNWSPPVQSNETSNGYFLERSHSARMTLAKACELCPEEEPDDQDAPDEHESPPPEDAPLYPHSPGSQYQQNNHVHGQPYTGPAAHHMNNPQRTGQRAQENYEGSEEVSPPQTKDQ
Outline: as §1

UniProt O00487 = target: UniProt O00487
Chain of UniProt O00487 (O00487 whole entry): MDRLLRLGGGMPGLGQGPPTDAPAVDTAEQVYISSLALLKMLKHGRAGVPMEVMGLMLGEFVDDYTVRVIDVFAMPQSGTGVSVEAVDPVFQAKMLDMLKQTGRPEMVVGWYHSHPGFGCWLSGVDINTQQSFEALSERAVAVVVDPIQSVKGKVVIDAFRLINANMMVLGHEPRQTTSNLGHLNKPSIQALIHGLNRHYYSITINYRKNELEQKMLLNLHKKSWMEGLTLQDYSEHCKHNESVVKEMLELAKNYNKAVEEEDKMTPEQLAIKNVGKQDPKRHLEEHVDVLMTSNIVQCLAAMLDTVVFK
Outline: as §1

Measured: log2 ratio of Biotin-Ahx-Ub-VS probe labelling

CN1c2ccccc2C(NC(=O)CCl)CS1(=O)=O (stereo not given)
inactive: USP42 -0.0975 | USP46 0.0351 | USP47 -0.132 | USP48 -0.464 | USP5 0.146 | USP54 0.66 | USP7 -0.369 | USP8 -0.341 | USP9X -0.252 | UniProt O00487 -0.206
